The target of experiment [1] is Aldehyde dehydrogenase, mitochondrial (Homo sapiens) (UniProt P05091). As to the kind of experiment: qHTS for Inhibitors of the Aldehyde Dehydrogenase Family (ALDH2) Primary screen (AID 2061308). Note: nearly all actives have a fitted effect of over 55% in size. Conditions: ALDH2 enzyme inhibition qHTS, 1536-well; series mostly up to 56 µM. For orientation: Quantitative high-throughput screening tests each substance at several concentrations.

In experiment [2] the target is Retinaldehyde dehydrogenase 3 (Homo sapiens) (UniProt P47895). Kind of experiment: qHTS for Inhibitors of the Aldehyde Dehydrogenase Family (ALDH1A3) Primary screen (AID 2061315). The following applies: ALDH inhibition qHTS; series mostly up to 56 µM.

Consider 77 compounds from PubChem BioAssay (NCATS).

Results filed as inconclusive are left out. Entries that show only a call come without a potency. Active and inactive are the calls of the source. Calls come from the whole dose curve; as a rule, active = well fitted curve in the direction sought with a large enough effect; inconclusive = small, poorly fitted or top-dose-only effect, or another doubt; inactive = no such curve, though single readings can be large; an effect the other way counts as inactive or inconclusive.

For `O=[S+]([O-])(Nc1cnc2ccccc2c1)c1ccc(NCc2ccc(Cl)cc2O)cc1`, the Potency result in experiment [1] and in experiment [2] was “inactive” in each case.
As to `Clc1ccc2ncc(-c3cccc(NC4CCNCC4)n3)n2c1`, the Potency entry in experiment [1] and in experiment [2] was “inactive” each time.
Take `Cc1ccccc1OC1=NS(=O)(=O)c2ccccc21`: the Potency entry in experiment [1] and in experiment [2] was “inactive” each time.
On to `C=C1C(=O)OC2C3=C(C)C(=O)CC3C(C)CC(O)C12` (centres undefined), for which the Potency result in experiment [1] and in experiment [2] was “inactive” each time.
Consider `O=C(OCC#CCSc1nnc(-c2cccc3ccccc23)o1)c1ccccc1F`, for which the Potency result in experiment [1] and in experiment [2] was “inactive” throughout.
As for `O=C(Nc1ccc(Cl)c(C(F)(F)F)c1)Nc1cccc(-c2ccncc2)n1`, the Potency result in experiment [1] and in experiment [2] was “inactive” each time.
For the compound `Cc1ccc(-c2ccc(=O)n(CC(=O)N(C)C3CCCCCC3)n2)cc1`, the Potency entry in experiment [1] and in experiment [2] was “inactive” in each case.
As to `COc1ccc(C)cc1NC(=O)C(OC(=O)CNC(=O)c1ccccc1)c1ccccc1` (centres undefined), the Potency entry in experiment [1] and in experiment [2] was “inactive” throughout.
Regarding `C=C1C(=O)O[C@@H]2/C=C(/C)[C@@H](OC(C)=O)C/C=C(\C)C[C@@H](OC(=O)/C(=C/CO)CO)[C@@H]12`, the Potency result in experiment [1] and in experiment [2] was “inactive” in each case.
Turning to `O=C(/C=C/c1ccc(OC(F)(F)F)cc1)Nc1cccc([S+](=O)([O-])Nc2ccccc2F)c1`, the Potency entry in experiment [1] and in experiment [2] was “inactive” in each case.
For the compound `O=C(Nc1ccc2ccccc2c1)Nc1nnc(-c2ccccc2Cl)s1`, the Potency result in experiment [1] and in experiment [2] was “inactive” throughout.
`CCOC(=O)C1CCN(C(=O)C(C)(C)NC(=O)Nc2ccc(Cl)cc2Cl)CC1`: the Potency entry in experiment [1] and in experiment [2] was “inactive” in each case.
Take `Clc1ccccc1-c1ccc2ncnc(NCc3cccs3)c2c1`: the Potency entry in experiment [1] and in experiment [2] was “inactive” throughout.
For the compound `Cc1ccc(-n2c(=O)ccc(=O)n2CC(=O)NCCc2ccccc2)cc1`, the Potency result in experiment [1] and in experiment [2] was “inactive” throughout.
For `Cc1ccc(NS(=O)(=O)c2cc3c(cc2Cl)CCC(=O)N3)cc1C`, the Potency result in experiment [1] and in experiment [2] was “inactive” each time.
On to `O=C(O)c1ccc2c(c1)C(=O)N([C@H](Cc1ccc(O)c(O)c1)C(=O)O)C2=O`, for which the Potency result in experiment [1] and in experiment [2] was “inactive” throughout.
In the case of `Cn1c(=O)c2c(nc(OC3CCN(C(=O)C4CC4)CC3)n2CCC(C)(C)C)n(C)c1=O`, the Potency entry in experiment [1] and in experiment [2] was “inactive” throughout.
With `COc1cccc(-c2ccc3ncnc(NCc4ccc5c(c4)OCO5)c3c2)c1`, the Potency result in experiment [1] and in experiment [2] was “inactive” in each case.
On to `CCn1cnc2c(Nc3cccc(Cl)c3)nc(C#N)nc21`, for which the Potency result in experiment [1] and in experiment [2] was “inactive” in each case.
`Cc1ccc(-c2cc(C(=O)Nc3nc4ccccc4s3)c3ccccc3n2)cc1C`: the Potency result in experiment [1] and in experiment [2] was “inactive” throughout.
In the case of `Cc1cnc(-c2ccccc2C(C)C)nc1NC(C)c1ccc(-c2cccnc2)cc1` (centres undefined), the Potency result in experiment [1] and in experiment [2] was “inactive” in each case.
With `CC(=O)Nc1sc2c(c1-c1nc3ccccc3s1)CCS(=O)(=O)C2`, the Potency entry in experiment [1] and in experiment [2] was “inactive” in each case.
As for `C[C@@H](NC(c1ccc(F)cc1)c1ccc2cccnc2c1O)c1ccccc1` (some centres undefined), the Potency result in experiment [1] and in experiment [2] was “inactive” throughout.
With `O=C1CCCC2=C1C1(CCCC1)N=C(Nc1nc3cc(Cl)ccc3o1)N2`, the Potency entry in experiment [1] and in experiment [2] was “inactive” each time.
As for `Cc1ccc(-c2ccc(=O)n(CC(=O)NCCCc3ccccn3)n2)cc1`, the Potency result in experiment [1] and in experiment [2] was “inactive” each time.
`Cc1csc(CNc2ncnc3ccc(-c4ccc(C(=O)O)o4)cc23)n1`: the Potency result in experiment [1] and in experiment [2] was “inactive” each time.
Consider `CC(=O)NC(c1cc(Cl)c2cccnc2c1O)C(C)C` (centres undefined), for which the Potency entry in experiment [1] and in experiment [2] was “inactive” in each case.
Turning to `Fc1ccc(CNc2nc(-c3ccccc3C(F)(F)F)nc3ccccc23)cc1`, the Potency result in experiment [1] and in experiment [2] was “inactive” throughout.
Take `Cc1ccc(-c2cc(C(=O)Nc3ccc(S(=O)(=O)NCc4nccs4)cc3)c3ccccc3n2)cc1C`: the Potency result in experiment [1] and in experiment [2] was “inactive” throughout.
Consider `Cc1ccnc(NC(=S)NC2CN(c3cccc(C(F)(F)F)c3)C2)c1`, for which the Potency entry in experiment [1] and in experiment [2] was “inactive” each time.
Consider `COc1cccc(C2c3c(ncn(-c4cccc(C)c4)c3=N)Oc3ccc4ccccc4c32)c1` (centres undefined), for which the Potency entry in experiment [1] and in experiment [2] was “inactive” in each case.
Take `O=C(OCC#CCSc1nnc(-c2cccc3ccccc23)o1)c1cccc(F)c1`: the Potency entry in experiment [1] and in experiment [2] was “inactive” in each case.
As for `CC(C)(C)OC(=O)Cc1nnc(-c2cc3ccccc3[nH]2)s1`, the Potency entry in experiment [1] and in experiment [2] was “inactive” in each case.
For the compound `O=C(Nc1ccc(Cl)nc1)Nc1nnc(-c2ccncc2)s1`, the Potency entry in experiment [1] and in experiment [2] was “inactive” each time.
For `COc1cccc(CNc2ccc(S(=O)(=O)Nc3ncc(C)s3)cc2)c1O`, the Potency entry in experiment [1] and in experiment [2] was “inactive” in each case.
As for `N#Cc1nc(-c2cccc3ccccc23)oc1N`, the Potency entry in experiment [1] and in experiment [2] was “inactive” throughout.
Turning to `Cc1ccnc(NC(=S)N2CCN(c3ncc(C(F)(F)F)cc3Cl)CC2)c1`, the Potency result in experiment [1] and in experiment [2] was “inactive” each time.
For the compound `C[C@H]1CN(S(=O)(=O)c2ccc3c(c2)OCCO3)CCN1S(=O)(=O)c1c(F)cccc1F`, the Potency entry in experiment [1] and in experiment [2] was “inactive” in each case.
`COc1ccccc1NC(=O)c1ccc2ccccc2c1`: the Potency result in experiment [1] and in experiment [2] was “inactive” in each case.
On to `CC1=CC2/C=C(\C)CCC(O)C/C=C/C(=O)OC23C(=O)NC(CC(C)C)C3C1C` (centres undefined), for which the Potency entry in experiment [1] and in experiment [2] was “inactive” in each case.
For `CCCn1c(-c2ccc(F)cc2)nc2c(NC3CCN(Cc4ccccc4)CC3)nc(C)nc21`, the Potency result in experiment [1] and in experiment [2] was “inactive” in each case.
For the compound `C=C(C)C(=O)O[C@H]1[C@H]2C(=C)C(=O)O[C@@H]2C[C@@H](C)[C@@H]2O[C@@H]2C(=O)[C@](C)(O)[C@@H]1OC(C)=O`, the Potency entry in experiment [1] and in experiment [2] was “inactive” each time.
As for `O=C1CCc2cc(S(=O)(=O)Nc3ccc(-c4ccccc4)cc3)ccc2N1`, the Potency result in experiment [1] and in experiment [2] was “inactive” each time.
For `O=C(CNC(=O)c1ccccc1)OC(CCc1ccccc1)C(=O)Nc1cc(C(F)(F)F)ccc1Cl` (centres undefined), the Potency entry in experiment [1] and in experiment [2] was “inactive” in each case.
For the compound `CCCn1c(-c2ccc(F)cc2)nc2c(NCCCCN(C)C)nc(C)nc21`, the Potency entry in experiment [1] and in experiment [2] was “inactive” throughout.
For `Fc1cc(Nc2nc(-c3ccncc3)nc3ccccc23)ccc1-c1ccc2[nH]ncc2c1`, the Potency result in experiment [1] and in experiment [2] was “inactive” in each case.
As for `O=C(OCC#CCSc1nnc(-c2ccc3ccccc3c2)o1)c1ccc(OC(F)(F)F)cc1`, the Potency result in experiment [1] and in experiment [2] was “inactive” throughout.
For the compound `O=C(Nc1nc(-c2ccccc2)cs1)c1ccccc1Cl`, the Potency entry in experiment [1] and in experiment [2] was “inactive” each time.
For the compound `COc1cc2nc(Nc3ccccc3)nc(NC3CC3)c2cc1OC`, the Potency result in experiment [1] and in experiment [2] was “inactive” each time.
`Cc1cnc(-c2ccccc2C(C)C)nc1NCc1ccc(C(N)=O)cc1`: the Potency entry in experiment [1] and in experiment [2] was “inactive” in each case.
For `O=C(Nc1ccc(-c2nc3ccccc3[nH]2)cc1)c1ccc(C(F)(F)F)cc1`, the Potency result in experiment [1] and in experiment [2] was “inactive” each time.
Take `C[C@H]1CN(S(=O)(=O)c2c(F)cccc2F)CCN1S(=O)(=O)c1ccc2c(c1)OCCO2`: the Potency result in experiment [1] and in experiment [2] was “inactive” each time.
For the compound `O=S(=O)(NCCNc1nc(-c2ccco2)nc2ccccc12)c1ccccc1`, the Potency entry in experiment [1] and in experiment [2] was “inactive” in each case.
In the case of `Cc1cc(NS(=O)(=O)c2ccc3c(c2)CCC(=O)N3)ccc1Cl`, the Potency result in experiment [1] and in experiment [2] was “inactive” throughout.
In the case of `CCCc1c(C(C)C)nc(C(C)C)c([C@@H](C)O)c1-c1ccc(F)cc1O`, the Potency entry in experiment [1] and in experiment [2] was “inactive” each time.
On to `CC(=O)c1ccc(N2CCN(S(=O)(=O)c3ccc4[nH]c(=O)oc4c3)CC2)cc1`, for which the Potency result in experiment [1] and in experiment [2] was “inactive” each time.
With `Cc1ccc(S(=O)(=O)Nc2cnccc2C(=O)Nc2ccc(-c3nn[nH]n3)cc2)cc1`, the Potency entry in experiment [1] and in experiment [2] was “inactive” each time.
As for `Cc1nc(NC2CCCCC2)c2nc(-c3ccccc3)n(CCCN3CCCCC3C)c2n1` (centres undefined), the Potency result in experiment [1] and in experiment [2] was “inactive” each time.
With `COc1cccc(CNc2ccc(S(=O)(=O)Nc3cnc4ccccc4c3)cc2)c1O`, the Potency entry in experiment [1] and in experiment [2] was “inactive” throughout.
On to `CCOc1ccc(CCNC(=O)c2cc3ccccc3n2Cc2ccc(Cl)c(F)c2)cc1OCC`, for which the Potency entry in experiment [1] and in experiment [2] was “inactive” each time.
On to `CC(C)N1CCc2c(sc(NC(=O)C3CCCC3)c2-c2nc3ccccc3s2)C1`, for which the Potency entry in experiment [1] and in experiment [2] was “inactive” in each case.
On to `CCCn1c(-c2ccc(F)cc2)nc2c(NCCCCN(CC)CC)nc(C)nc21`, for which the Potency result in experiment [1] and in experiment [2] was “inactive” throughout.
Take `Cc1cc2c(s1)c1cnn(Cc3cc(F)cc(F)c3F)c(=O)c1n2C`: the Potency entry in experiment [1] and in experiment [2] was “inactive” in each case.
As to `Cc1ccc(S(=O)(=O)Nc2cnccc2C(=O)Nc2ccccc2)cc1`, the Potency entry in experiment [1] and in experiment [2] was “inactive” each time.
As for `COc1cc(OC)cc(-c2nnc3n2N=C(c2cc(OC)ccc2OC)CS3)c1`, the Potency result in experiment [1] and in experiment [2] was “inactive” throughout.
With `Cc1ccc(-c2cc(C(=O)Nc3ccc(Cl)cc3)c3ccccc3n2)cc1C`, the Potency entry in experiment [1] and in experiment [2] was “inactive” throughout.
In the case of `CN1CCN(c2cc(-c3cc(O)c4ncccc4c3)ccn2)CC1`, the Potency entry in experiment [1] and in experiment [2] was “inactive” in each case.
With `Cc1cccc(CNc2ccnc(-c3ccc(C(F)(F)F)cc3)n2)c1`, the Potency result in experiment [1] and in experiment [2] was “inactive” throughout.
For `COc1cc(-c2ccc3ncnc(NCC4CCCO4)c3c2)cc(OC)c1OC` (centres undefined), the Potency result in experiment [1] and in experiment [2] was “inactive” each time.
On to `COc1cccc(C2c3c(ncn(-c4ccncc4)c3=N)Oc3ccc4ccccc4c32)c1` (centres undefined), for which the Potency result in experiment [1] and in experiment [2] was “inactive” each time.
For `NCCCC(=O)Nc1ccc(Cl)cc1C(=O)c1ccc[nH]1`, the Potency result in experiment [1] and in experiment [2] was “inactive” throughout.
For the compound `COc1ccc(OC)c(C(=O)Nc2nc(-c3ccccc3)cs2)c1`, the Potency result in experiment [1] and in experiment [2] was “inactive” in each case.
Regarding `O=S(=O)(Cc1ccc(Cl)c(Cl)c1)Nc1nnc(-c2ccncc2)s1`, the Potency entry in experiment [1] and in experiment [2] was “inactive” throughout.
Take `CC(C)(C)c1ccc(C(=O)NCC(=O)OC(C(=O)Nc2cc(C(F)(F)F)ccc2Cl)c2ccccc2)cc1` (centres undefined): the Potency entry in experiment [1] and in experiment [2] was “inactive” each time.
As for `Cc1c(C(=O)NCC2CCCO2)[nH]c2c1C(=O)CC(c1ccco1)C2` (centres undefined), the Potency entry in experiment [1] and in experiment [2] was “inactive” in each case.
Consider `CCC(C)C(=O)Oc1cc(C)ccc1C1(COC(=O)C(C)C)CO1` (centres undefined), for which the Potency result in experiment [1] and in experiment [2] was “inactive” in each case.
For the compound `COc1cc(-c2ncn(/C=C\C(=O)OC(C)C)n2)cc(C(F)(F)F)c1`, the Potency result in experiment [1] and in experiment [2] was “inactive” throughout.
